# Results as given in the supplement of paper PMC8728848.
# Many of the other results were omitted from the sample, so the strongest signals are more common in it than they were.
# B1: SspB C123 (Streptococcus gordonii), Q54186 (protein)
# chain: MAHFHYSSLLAQPQINKEIKNEDGVDIDRTLVAKQSIGKFELKTEALTAGRPKTTSFVLVDPLPTGYKFDLDATKAASTGFDTTYDEASHTVTFKATDETLATYNADLTKPVETLHPTVVGRVLNDGATYTNNFTLTVNDAYGIKSNVVRVTTPGKPNDPDNPNNNYIKPTKVNKNKEGLNIDGKEVLAGSTNYYELTWDLDQYKGDKSSKEAIQNGFYYVDDYPEEALDVRPDLVKVADEKGNQVSGVSVQQYDSLEAAPKKVQDLLKKANITVKGAFQLFSADNPEEFYKQYVSTGTSLVITDPMTVKSEFGKTGGKYENKAYQIDFGNGYATEVVVNNVPKITPKKDVTVSLDPTSENLDGQTVQLYQTFNYRLIGGFIPQNHSEELEDYSFVDDYDQAGDQYTGNYKTFSSLNLTMKDGSVIKAGTDLTSQTTAETDATNGIVTVRFKEDFLQKISLDSPFQAETYLQMRRIAIGTFENTYVNTVNKVAYASAAALEHHHHHH
# B2: rPitB (Streptococcus pneumoniae), A0A0I7U739 (protein)
# chain: MSEIEIINAKKIYHDVPVIENLNITIPKGSLFTLLGASGCGKTTLLRMIAGFNSIKDGEFYFDDTKINNMEPSKRNIGLVFQNYAIFPHLTVRDNVAFGLMQKKVPKEELIQQTNKYLELMQIAQYAD
# Columns and labels:
# Assay in all cases: glycan array binding signal (z-score within array); higher = stronger binding
# Conditions in all cases: glycan notation: IUPAC condensed, linker removed
# [1] = biological target: GlcNAc(b1-3)Gal(b1-4)GlcNAc(b1-3)Gal(b1-4)GlcNAc(b1-3)Gal(b1-4)GlcNAc(b1-2)Man(a1-3)[GlcNAc(b1-3)Gal(b1-4)GlcNAc(b1-3)Gal(b1-4)GlcNAc(b1-3)Gal(b1-4)GlcNAc(b1-2)Man(a1-6)]Man(b1-4)GlcNAc(b1-4)[Fuc(a1-6)]GlcNAc
# Summary of the method: (§1)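 Negative Z-scores can be read as non-binding. The Z-score is calculated within each array and then averaged across arrays of one protein sequence at different concentrations or buffers and across linkers. Arrays, 3228 in all, were curated from the Consortium for Functional Glycomics database and kept only where the protein sequence was available.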
# [2] = biological target: GlcNAc(b1-3)Gal(b1-4)GlcNAc(b1-3)[GlcNAc(b1-3)Gal(b1-4)GlcNAc(b1-3)]GalNAc
# Summary of the method: as §1
# GlcNAc(b1-6)GalNAc = biological target: GlcNAc(b1-6)GalNAc
# Summary of the method: as §1
# Man(a1-6)Man = biological target: Man(a1-6)Man
# Summary of the method: as §1
# [3] = biological target: Neu5Ac(a2-3)Gal(b1-3)GalNAc(b1-3)Gal(a1-4)Gal(b1-4)Glc
# Summary of the method: as §1
# [4] = biological target: Neu5Ac(a2-3)Gal(b1-3)GalNAc(b1-4)[Neu5Ac(a2-8)Neu5Ac(a2-3)]Gal(b1-4)Glc
# Summary of the method: as §1
# [5] = biological target: Neu5Ac(a2-3)Gal(b1-4)[Fuc(a1-3)]GlcNAc(b1-3)Gal(b1-4)[Fuc(a1-3)]GlcNAc(b1-3)Gal(b1-4)[Fuc(a1-3)]GlcNAc
# Summary of the method: as §1
# [6] = biological target: Neu5Ac(a2-3)Gal(b1-4)[Fuc(a1-3)]GlcNAc(b1-3)GalNAc
# Summary of the method: as §1
# [7] = biological target: Neu5Ac(a2-3)Gal(b1-4)[Fuc(a1-3)]GlcNAc(b1-6)[Neu5Ac(a2-3)Gal(b1-3)]GalNAc
# Summary of the method: as §1
# [8] = biological target: Neu5Ac(a2-3)Gal6S(b1-4)[Fuc(a1-3)]GlcNAc
# Summary of the method: as §1
# Neu5Ac(a2-6)Gal(b1-4)Glc = biological target: Neu5Ac(a2-6)Gal(b1-4)Glc
# Summary of the method: as §1
# [9] = biological target: Neu5Ac(a2-6)Gal(b1-4)GlcNAc(b1-2)Man(a1-6)Man(b1-4)GlcNAc(b1-4)GlcNAc
# Summary of the method: as §1
# [10] = biological target: Neu5Ac(a2-6)Gal(b1-4)GlcNAc(b1-3)Gal(b1-3)GlcNAc
# Summary of the method: as §1
# [11] = biological target: Neu5Ac(a2-6)Gal(b1-4)GlcNAc(b1-3)Gal(b1-4)GlcNAc(b1-3)Gal(b1-4)GlcNAc(b1-2)Man(a1-3)[Neu5Ac(a2-6)Gal(b1-4)GlcNAc(b1-3)Gal(b1-4)GlcNAc(b1-3)Gal(b1-4)GlcNAc(b1-2)Man(a1-6)]GalNAc
# Summary of the method: as §1
# [12] = biological target: Neu5Ac(a2-6)Gal(b1-4)GlcNAc(b1-3)Gal(b1-4)[Fuc(a1-3)]GlcNAc(b1-3)Gal(b1-4)[Fuc(a1-3)]GlcNAc
# Summary of the method: as §1
# [13] = biological target: Neu5Ac(a2-6)Gal(b1-4)GlcNAc(b1-3)[Neu5Ac(a2-6)Gal(b1-4)GlcNAc(b1-6)]GalNAc
# Summary of the method: as §1
# [14] = biological target: Neu5Ac(a2-8)Neu5Ac(a2-8)Neu5Ac(a2-3)[Gal(b1-3)GalNAc(b1-4)]Gal(b1-4)Glc
# Summary of the method: as §1
# [15] = biological target: Neu5Ac(a2-8)Neu5Gc(a2-3)Gal(b1-4)GlcNAc
# Summary of the method: as §1
# [16] = biological target: Neu5Ac9Ac(a2-3)Gal(b1-4)GlcNAc
# Summary of the method: as §1
# [17] = biological target: Neu5Ac9Ac(a2-6)Gal(b1-4)GlcNAc
# Summary of the method: as §1
# [18] = biological target: Neu5Gc(a2-8)Neu5Gc(a2-3)Gal(b1-4)GlcNAc
# Summary of the method: as §1
# [19] = biological target: Fuc(a1-2)Gal(b1-3)GalNAc(a1-3)[Fuc(a1-2)]Gal(b1-4)GlcNAc
# Summary of the method: as §1
# [20] = biological target: Fuc(a1-2)Gal(b1-3)GalNAc(b1-4)[Neu5Ac(a2-3)]Gal(b1-4)Glc
# Summary of the method: as §1
# [21] = biological target: Fuc(a1-2)Gal(b1-3)GlcNAc(b1-3)[Gal(b1-4)GlcNAc(b1-6)]Gal(b1-4)Glc
# Summary of the method: as §1
# [22] = biological target: Fuc(a1-2)Gal(b1-3)[Fuc(a1-4)]GlcNAc(b1-3)[Fuc(a1-3)[Gal(b1-4)]GlcNAc(b1-6)]Gal(b1-4)Glc
# Summary of the method: as §1
# [23] = biological target: Fuc(a1-2)Gal(b1-4)GlcNAc(b1-2)[Fuc(a1-2)Gal(b1-4)GlcNAc(b1-4)]Man(a1-3)[Fuc(a1-2)Gal(b1-4)GlcNAc(b1-2)Man(a1-6)]Man(b1-4)GlcNAc(b1-4)GlcNAc
# Summary of the method: as §1
# [24] = biological target: Fuc(a1-2)[Gal(a1-3)]Gal(b1-3)GlcNAc
# Summary of the method: as §1
# [25] = biological target: Fuc(a1-2)[Gal(a1-3)]Gal(b1-4)Glc
# Summary of the method: as §1
# [26] = biological target: Fuc(a1-2)[Gal(a1-4)]Gal(b1-4)GlcNAc
# Summary of the method: as §1
# [27] = biological target: Fuc(a1-2)[GalNAc(a1-3)]Gal(b1-4)Glc
# Summary of the method: as §1
# [28] = biological target: Fuc(a1-2)[GalNAc(a1-3)]Gal(b1-4)GlcNAc
# Summary of the method: as §1
# [29] = biological target: Fuc(a1-2)[GalNAc(a1-3)]Gal(b1-4)GlcNAc(b1-2)Man(a1-3)[Fuc(a1-2)[GalNAc(a1-3)]Gal(b1-4)GlcNAc(b1-2)Man(a1-6)]Man(b1-4)GlcNAc(b1-4)GlcNAc
# Summary of the method: as §1
# [30] = biological target: Fuc(a1-3)[Gal(b1-4)]GlcNAc(b1-4)Gal(b1-4)[Fuc(a1-3)]GlcNAc(b1-4)Gal(b1-4)[Fuc(a1-3)]GlcNAc
# Summary of the method: as §1
# Fuc(a1-4)GlcNAc = biological target: Fuc(a1-4)GlcNAc
# Summary of the method: as §1
# Gal(a1-3)Gal(b1-4)Glc = biological target: Gal(a1-3)Gal(b1-4)Glc
# Summary of the method: as §1
# [31] = biological target: Gal(a1-4)Gal(b1-4)GlcNAc(b1-2)Man(a1-3)[Gal(a1-4)Gal(b1-4)GlcNAc(b1-2)Man(a1-6)]Man(b1-4)GlcNAc(b1-4)GlcNAc
# Summary of the method: as §1
# Gal(b1-3)GlcNAc = biological target: Gal(b1-3)GlcNAc
# Summary of the method: as §1
# [32] = biological target: Gal(b1-3)GlcNAc(b1-2)Man(a1-3)[Gal(b1-3)GlcNAc(b1-2)Man(a1-6)]Man(b1-4)GlcNAc(b1-4)GlcNAc
# Summary of the method: as §1
# [33] = biological target: Gal(b1-3)GlcNAc(b1-2)Man(a1-3)[Gal(b1-3)GlcNAc(b1-2)Man(a1-6)]Man(b1-4)GlcNAc(b1-4)[Fuc(a1-6)]GlcNAc
# Summary of the method: as §1
# [34] = biological target: Gal(b1-3)[Fuc(a1-4)]GlcNAc(b1-2)Man(a1-3)[Gal(b1-3)[Fuc(a1-4)]GlcNAc(b1-2)Man(a1-6)]Man(b1-4)GlcNAc(b1-4)GlcNAc
# Summary of the method: as §1
# [35] = biological target: Gal(b1-3)[Fuc(a1-4)]GlcNAc(b1-2)Man(a1-3)[Gal(b1-3)[Fuc(a1-4)]GlcNAc(b1-2)Man(a1-6)]Man(b1-4)GlcNAc(b1-4)[Fuc(a1-6)]GlcNAc
# Summary of the method: as §1
# [36] = biological target: Gal(b1-3)[Neu5Ac(a2-6)]GalNAc
# Summary of the method: as §1
# [37] = biological target: Gal(b1-3)[Neu5Ac(a2-6)]GlcNAc(b1-6)Gal(b1-4)Glc
# Summary of the method: as §1
# [38] = biological target: Gal(b1-4)GlcNAc(b1-2)Man(a1-3)[Gal(b1-4)GlcNAc(b1-2)Man(a1-6)]Man(b1-4)GlcNAc(b1-4)[Fuc(a1-6)]GlcNAc
# Summary of the method: as §1
# [39] = biological target: Gal(b1-4)GlcNAc(b1-2)Man(a1-3)[GlcNAc(b1-2)Man(a1-6)]Man(b1-4)GlcNAc(b1-4)GlcNAc
# Summary of the method: as §1
# [40] = biological target: Gal(b1-4)GlcNAc(b1-6)Gal(b1-4)GlcNAc
# Summary of the method: as §1
# [41] = biological target: Gal3S(b1-3)[Fuc(a1-4)]GlcNAc
# Summary of the method: as §1
# Gal3S(b1-4)Glc6S = biological target: Gal3S(b1-4)Glc6S
# Summary of the method: as §1
# Gal3S(b1-4)GlcNAc6S = biological target: Gal3S(b1-4)GlcNAc6S
# Summary of the method: as §1
# Gal3S6S(b1-4)GlcNAc6S = biological target: Gal3S6S(b1-4)GlcNAc6S
# Summary of the method: as §1
# Gal6S(b1-3)GlcNAc6S = biological target: Gal6S(b1-3)GlcNAc6S
# Summary of the method: as §1
binder,measurement,setting,value
B1,glycan array binding signal (z-score),[1],0.372
same,glycan array binding signal (z-score),[2],0.786
same,glycan array binding signal (z-score),GlcNAc(b1-6)GalNAc,-0.398
same,glycan array binding signal (z-score),Man(a1-6)Man,3.13
same,glycan array binding signal (z-score),[3],-0.945
same,glycan array binding signal (z-score),[4],-0.494
same,glycan array binding signal (z-score),[5],2.7
same,glycan array binding signal (z-score),[6],2.98
same,glycan array binding signal (z-score),[7],3.38
same,glycan array binding signal (z-score),[8],-0.28
same,glycan array binding signal (z-score),Neu5Ac(a2-6)Gal(b1-4)Glc,-0.254
same,glycan array binding signal (z-score),[9],-0.261
same,glycan array binding signal (z-score),[10],-0.017
same,glycan array binding signal (z-score),[11],3.21
same,glycan array binding signal (z-score),[12],0.632
same,glycan array binding signal (z-score),[13],-0.829
same,glycan array binding signal (z-score),[14],5.25
same,glycan array binding signal (z-score),[15],-0.198
same,glycan array binding signal (z-score),[16],-0.938
same,glycan array binding signal (z-score),[17],0.758
same,glycan array binding signal (z-score),[18],-0.249
B2,glycan array binding signal (z-score),[19],-0.708
same,glycan array binding signal (z-score),[20],-0.128
same,glycan array binding signal (z-score),[21],-0.397
same,glycan array binding signal (z-score),[22],0.227
same,glycan array binding signal (z-score),[23],0.316
same,glycan array binding signal (z-score),[24],-0.113
same,glycan array binding signal (z-score),[25],1.11
same,glycan array binding signal (z-score),[26],-0.108
same,glycan array binding signal (z-score),[27],-0.271
same,glycan array binding signal (z-score),[28],-0.509
same,glycan array binding signal (z-score),[29],0.481
same,glycan array binding signal (z-score),[30],3.03
same,glycan array binding signal (z-score),Fuc(a1-4)GlcNAc,-0.579
same,glycan array binding signal (z-score),Gal(a1-3)Gal(b1-4)Glc,-0.617
same,glycan array binding signal (z-score),[31],1.43
same,glycan array binding signal (z-score),Gal(b1-3)GlcNAc,-0.704
same,glycan array binding signal (z-score),[32],0.944
same,glycan array binding signal (z-score),[33],0.638
same,glycan array binding signal (z-score),[34],3.68
same,glycan array binding signal (z-score),[35],2.09
same,glycan array binding signal (z-score),[36],0.092
same,glycan array binding signal (z-score),[37],-0.142
same,glycan array binding signal (z-score),[38],0.8
same,glycan array binding signal (z-score),[39],-0.568
same,glycan array binding signal (z-score),[40],-0.596
same,glycan array binding signal (z-score),[41],-0.575
same,glycan array binding signal (z-score),Gal3S(b1-4)Glc6S,0.112
same,glycan array binding signal (z-score),Gal3S(b1-4)GlcNAc6S,0.471
same,glycan array binding signal (z-score),Gal3S6S(b1-4)GlcNAc6S,-0.233
same,glycan array binding signal (z-score),Gal6S(b1-3)GlcNAc6S,0.052
